Here are results for 19 sequences from the OligoGym collection.
Also: reference of the scale not given here.

One assay deals with ZDHHC20. Put plainly: pooled miR-30 sensor sort-seq; sequence = guide strand. As to conditions: shRNA.
For the sequence TTGTTGTTCTATTTTTTCCAAC, the sensor-assay potency score (higher = more potent) was -1.28. The same measure, in the same setting: next, TAAAGTACTCTAAAACTGTTGC: 0.215.

In turn, TTCTTCAGCTCCATTCTCCAGC showed a sensor-assay potency score (higher = more potent) of -0.419. On the same count and under the same terms, the same measure for TTTCTTGTTGTCTTTCTTGGCT: -0.0932; for TCTTGTTGTCTTTCTTGGCTGA: 0.533; for TTATAAAGTACTCTAAAACTGT: -0.589. On to TATAGATAGGTAAAGCTCTTGC, for which the sensor-assay potency score (higher = more potent) is -0.117.

In another assay the target is ZDHHC24. Described as above. The settings on record: shRNA.
Regarding TAGCAGTAAGCCCAGCCCTGGC, the sensor-assay potency score (higher = more potent) is -1.6. The sequence TGAGCAACATGAGCCAGGGAAG came in with a sensor-assay potency score (higher = more potent) of -1.75. On the same count and under the same terms, the same measure for TTGAGCAGCTGGAAGGCGGCCA: -0.092. On to CCTGTGAGCAACATGAGCCAGG, for which the sensor-assay potency score (higher = more potent) is -2.43. As to TTGCCGAAGCCCACGCAGCGGC, the sensor-assay potency score (higher = more potent) is -1.27.

Sequence AGACACTCTGCCTGTGAGCAAC returned a sensor-assay potency score (higher = more potent) of -2.01. Same read-out and setting: next, TGAAGCAGCAGGCACAGGAAGG: -1.8; TCCCATGGAAGAGCAGCCCAGC: -1.99; TGCCAGAGACACTCTGCCTGTG: -0.683. On the same count and under the same terms, next, TCTGCCTGTGAGCAACATGAGC: -1.73; TAGTTGCCGAAGCCCACGCAGC: -1.53. Still for that read-out and setting: the same measure for TGTGAGCAACATGAGCCAGGGA: -0.189.
